# Reference: PubChem BioAssay
# Calls of active or inactive are those of the source.
# Experiments:
# [1] = compound effects on lung adenocarcinoma cell viability – A549, calcein-AM fluorescence, 48 h, basal, profiling panel (AID 1162); settings: higher = more signal
# [2] = compound effects on differentiated 3T3-L1 adipocyte viability – cell-based, 3T3-L1 adipocytes, calcein-AM fluorescence, 48 h, basal, profiling panel (AID 1163); settings: 3T3-L1 adipocytes viability, higher = more signal
# [3] = compound effects on hepatocellular carcinoma cell viability – HepG2, calcein-AM fluorescence, 48 h, basal, profiling panel (AID 1164); settings: higher = more signal
# [4] = compound effects on multiple myeloma cell viability – MM1S, calcein-AM fluorescence, 48 h, basal, profiling panel (AID 1165); settings: higher = more signal;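 further: viability of MM1S multiple myeloma cells under basal unstimulated conditions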
# [5] = calcein-AM signal in unstimulated myeloma cells – cell-based, calcein-AM fluorescence, 48 h, PK04 Diversity Set, profiling panel (AID 1166); settings: RPMI8226 myeloma viability, higher = more signal;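 further: cells grown under basal conditions without added stimulus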
# [6] = JC-1 mitochondrial signal, unstimulated HepG2 cells – cell-based, JC-1 fluorescence, 24 h, 100 nL compound, profiling panel (AID 1167); settings: HepG2 mitochondrial potential, higher = more signal
# [7] = JC-1 mitochondrial signal, unstimulated adipocytes – cell-based, JC-1 fluorescence, 3T3-L1 adipocytes, 24 h, 100 nL compound, profiling panel (AID 1168); settings: JC-1 mitochondrial fluorescence, higher = more signal, called active from +8 up or from −8 down
# [8] = JC-1 mitochondrial signal, unstimulated myeloma cells – cell-based, JC-1 fluorescence, RPMI8226, 24 h, 100 nL compound, profiling panel (AID 1169); settings: JC-1 mitochondrial potential fluorescence, higher = more signal
# [9] = JC-1 mitochondrial signal, unstimulated MM1S myeloma – cell-based, JC-1 fluorescence, 24 h, 100 nL compound, profiling panel (AID 1170); settings: MM1S mitochondrial potential, higher = more signal
# [10] = resazurin metabolic signal in A549 cells – cell-based, resazurin fluorescence, 24 h, PK04 Diversity Set, profiling panel (AID 1171); settings: A549 viability, higher = more signal, called active from +8 up or from −8 down
# Further: test concentration not given here.
Structure (SMILES),z-score [1],z-score [2],z-score [3],z-score [4],z-score [5],z-score [6],z-score [7],z-score [8],z-score [9],z-score [10]
CN1C(=O)C2C=CC(C(O)c3cccn3C)N(Nc3ccc([N+](=O)[O-])cc3[N+](=O)[O-])C2C1=O (stereo not given),-0.49,-1.35,-0.678,-2.1,0.16,-1.58,-1.16 (inactive),0.647,-0.0962,-1.03 (inactive)
O=C1N(Cc2ccccc2)c2ccccc2C[C@]12N=C(c1ccc(OCCCO)cc1)O[C@@H]2c1ccccc1,-1.25,-0.372,-3.54,-2.32,-3.88,-1.05,0.162 (inactive),-1.22,-2.58,-2.07 (inactive)
CCOC(=O)C[C@H]1[C@H](OC(=O)c2ccc(C(=O)c3ccccc3)cc2)[C@@H](NC(=O)c2ccc(-c3ccccc3)cc2)c2cc(OCCCO)ccc2N1C(=O)Cc1ccc(OC)cc1,-0.61,0.122,-0.461,0.727,-0.205,1.57,-0.0721 (inactive),-0.807,-0.551,-0.131 (inactive)
CCN(CC)c1ccc(N2CC=CC34O[C@@H]5/C=C\CCCOC(=O)C5[C@H]3C(=O)N(C(C)CO)[C@@H]4C2=O)cc1 (stereo not given in full),0.838,-0.536,1.43,1.67,0.403,0.8,0.744 (inactive),-0.441,0.135,0.0032 (inactive)
CCOC(=O)C[C@H]1[C@H](OC(=O)c2cc3ccccc3oc2=O)[C@@H](NC(=O)c2ccc3ccccc3n2)c2cc(OCCCO)ccc2N1C(=O)Cc1ccc(OC)cc1,0.308,0.499,-0.355,0.765,-0.946,0.492,-0.362 (inactive),0.498,-0.423,0.711 (inactive)
C=CCC(OC(C)=O)[C@@H]1[C@@H](N(Cc2ccc(-c3ccccc3)cc2)C(=O)c2ccc(-c3ccccc3)cc2)c2cc(OCCCO)ccc2N1C(=O)c1ccc2ccccc2c1 (stereo not given in full),-0.77,0.676,0.313,-0.531,-0.685,1.42,-0.645 (inactive),0.795,0.563,0.204 (inactive)
C=C(/C(=C/C[C@H](OC(=O)c1ccncc1)c1ccc(CO)o1)c1cnc2ccccc2c1)C(C)C,1.07,0.521,-0.181,-2.88,-1.25,-0.211,0.0957 (inactive),0.319,-0.161,0.208 (inactive)
O=C1OCCC/C=C\[C@H]2OC34C=CCN(c5ccc6ccccc6c5)C(=O)[C@H]3N(CCO)C(=O)[C@@H]4C12 (stereo not given in full),0.451,1.91,-0.569,1.3,-0.205,-0.00127,-0.622 (inactive),-0.0898,1.03,-1.48 (inactive)
C=C(COC)/C(=C/C[C@H](OC(=O)c1ccncc1)c1ccccc1OCCO)c1cc(C(=O)OC)ccc1OC,-0.0954,0.0589,-0.0472,-3.34,-1.58,1.94,-0.658 (inactive),-0.596,-0.159,0.315 (inactive)
C=CCN1C(=O)[C@]2(CCS(=O)(=O)c3ccccc3)N=C(c3ccc(OCCCO)cc3)O[C@@H]2c2ccccc21,0.776,0.142,0.504,-0.0236,0.716,0.452,1.42 (inactive),-0.156,0.615,-2.52 (inactive)
C=C(/C(=C/C[C@H](OC(C)=O)c1ccc(CO)o1)c1cnc2ccccc2c1)C(C)C,-0.166,0.283,-0.7,-1.36,-1.47,-1.36,-0.524 (inactive),0.867,0.246,0.643 (inactive)
NCCCCCNC(=O)[C@@H]1C[C@@H]2C(=O)N[C@@H](CCCCN)C(=O)N2[C@@H]1c1ccc(O)cc1,-0.0858,-0.426,0.131,-0.29,-0.0496,-0.573,1.56 (inactive),-0.457,-1.14,0.0497 (inactive)
CCOC(=O)C1=C[C@@H](C(C)(C)C)N(S(=O)(=O)c2ccc(C)cc2)[C@H]1c1cccc2ccccc12,-1.35,-0.15,-1.62,-0.205,-2.97,3.37,0.348 (inactive),-0.919,-0.541,0.828 (inactive)
Cc1ccc(C(C)CC(O)C2C=CC3C(=O)N(c4ccccc4)C(=O)C3N2Nc2ccccc2)o1 (stereo not given),-0.0446,0.001,0.179,-0.559,-1.69,-1.64,-0.279 (inactive),-0.178,-1.71,-0.706 (inactive)
CCOC(=O)C[C@H]1[C@H](OC(=O)c2ccc(C(=O)c3ccccc3)cc2)[C@@H](NC(=O)c2ccc3ccccc3n2)c2cc(OCCCO)ccc2N1C(=O)Cc1ccc(OC)cc1,0.822,0.418,0.113,0.37,0.0914,0.546,0.295 (inactive),-0.181,-0.14,0.0291 (inactive)
O=C1O[C@H](c2ccccc2)[C@H](c2ccccc2)N2[C@H]1[C@@H](C(=O)O)[C@]1(C(=O)Nc3ccc(C#CCCO)cc31)[C@H]2c1ccccc1OCCO,-0.0678,1.32,-0.187,0.0409,-0.353,-0.892,-0.426 (inactive),-0.616,0.884,-0.0294 (inactive)

Structure (SMILES),z-score [1],z-score [2],z-score [3],z-score [4],z-score [5],z-score [6],z-score [7],z-score [8],z-score [9],z-score [10]
CC[C@@H]1C=C(C(=O)O)[C@H](c2ccc(C#N)cc2)N1S(=O)(=O)c1ccc(C)cc1,-0.484,-0.364,-1,0.492,-0.95,-0.968,-0.552 (inactive),0.875,-1.06,-0.858 (inactive)
COc1ccc([Si](C)(C)[C@H]2[C@H](CC(=O)N(CCO)Cc3ccccc3)O[C@@]3(C(=O)N(C)c4c(Br)cc(C)cc43)[C@@H]2C)cc1,-3.51,-0.346,-4.11,-2.75,-4.66,-2.26,0.0268 (inactive),-1.07,-2.16,-1.02 (inactive)
Cc1ccc(NN2C(C(O)c3c(F)cccc3Cl)C=CC3C(=O)N(C4CCCCC4)C(=O)C32)cc1 (stereo not given),0.57,-0.617,0.934,0.949,0.451,-0.511,0.165 (inactive),0.0377,-1.04,0.693 (inactive)
COc1cc(NN2C(C(O)c3ccc(N(C)C)cc3)C=CC3C(=O)N(c4ccccc4)C(=O)C32)cc(OC)c1OC (stereo not given),-0.0098,0.808,0.181,-0.0191,-0.889,-0.112,-0.783 (inactive),0.134,-0.0117,-0.815 (inactive)
CC(C)[Si](C#C[Si](C(C)C)(C(C)C)C(C)C)(O[C@H](c1ccccc1)c1cn(Cc2ccccc2)nn1)C(C)C,-0.491,-0.224,0.732,1.01,0.798,1.63,-0.703 (inactive),0.294,-0.888,1.77 (inactive)
CCOC(=O)C1=CC[C@@H](c2ccccc2)N(S(=O)(=O)c2ccc(C)cc2)[C@H]1c1ccccc1,-0.84,-1.5,-0.634,-1.79,0.229,1.61,-1.29 (inactive),-1.04,-0.0355,1.44 (inactive)
O=C1C2C=CC(C(O)C3CC=CCC3)N(Nc3ccccc3)C2C(=O)N1c1ccccc1 (stereo not given),-1.05,-0.0629,-1.2,-1.13,-1.14,-2.47,-0.858 (inactive),0.173,-1.02,-0.728 (inactive)
O[C@@H](Cc1ccccc1)[C@@H](/C=C/C1CC1)N(CC#Cc1ccccc1)Cc1ccccc1Br,-0.049,-0.667,-0.258,0.0144,-0.353,-1.79,-0.344 (inactive),-0.44,-0.571,1.62 (inactive)
COCCCNC(=O)[C@@]1(CCC(=O)OC(C)(C)C)N=C(c2ccc(OCCCO)cc2)O[C@H]1c1ccccc1N=[N+]=[N-],0.618,0.251,0.977,-1.21,-1.16,1.74,3.98 (inactive),-1.15,-0.386,1.38 (inactive)
CCCCC(CC)C(O)C1C=CC2C(=O)N(c3ccccc3)C(=O)C2N1Nc1ccccc1F (stereo not given),0.389,-0.21,-0.553,0.566,0.203,-0.639,-0.511 (inactive),0.51,-0.775,0.653 (inactive)
O=C(NCCN1CCOCC1)[C@@H]1c2ccccc2C(=O)N(Cc2ccccc2Cl)[C@H]1c1ccc(CO)cc1,0.53,-0.249,1.15,-0.142,0.125,3.16,0.64 (inactive),-0.695,-0.408,0.59 (inactive)
CS(=O)(=O)CCOC(=O)C1=CC(c2ccc(CO)cc2)=CC(C2CC2)N(Cc2sc3ccccc3c2Cl)C=C1C(=O)OCCS(C)(=O)=O (stereo not given),-0.852,-0.716,0.0312,-3.29,-2.92,0.424,0.662 (inactive),-0.943,-1.87,-1.05 (inactive)
COc1cc2c(cc1O)C(c1ccc(CN3CCCC3)cc1)N(Cc1cc3c(cc1Br)OCO3)CC2 (stereo not given),-0.717,-0.564,-0.341,-3.17,0.173,1.21,0.144 (inactive),-0.398,-1.29,0.694 (inactive)
CCCC=C(CCC)[C@@H](NS(=O)(=O)CC12CCC(CC1=O)C2(C)C)c1ccc(C(=O)OC)cc1 (stereo not given in full),-0.672,-0.316,-0.915,0.295,-1.06,-2,0.273 (inactive),0.7,-1.46,0.252 (inactive)
CS(=O)(=O)CCOC(=O)C1=CC(CCCO)=CC(c2ccc(CN3CCCC3)cc2)N(Cc2sc3ccccc3c2Cl)C=C1C(=O)OCCS(C)(=O)=O (stereo not given),0.389,0.958,0.888,-1.59,0.16,2.41,0.0187 (inactive),-0.544,-0.299,0.328 (inactive)
COc1ccc([Si](C)(C)[C@@H]2[C@@H](CCO)O[C@]3(C(=O)N(Cc4ccccc4)c4ccc(NC(=O)[C@H](C)O)cc43)[C@H]2C)cc1,-2.21,0.641,-4.61,-2.62,-4.3,-2.7,-0.241 (inactive),-0.972,-2.15,-3.3 (inactive)
